Results taken from PubChem BioAssay.
Activity calls are given as the source filed them. How the calls were made is not given here.

Each molecule was assayed against Pantothenate synthetase (Mycobacterium tuberculosis (strain ATCC 25618 / H37Rv)) (UniProt P9WIL5) (assay: Recombinant Mtb pantothenate synthetase (PanC) inhibitors, coupled enzyme, confirmatory (AID 375;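 further: 0% = full reaction with vehicle and 100% = no enzyme background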)). Conditions: coupled enzyme assay; at 10 µM, stronger effect = higher value.
Sequence of Pantothenate synthetase (Mycobacterium tuberculosis (strain ATCC 25618 / H37Rv)) (P9WIL5 whole entry, looked up): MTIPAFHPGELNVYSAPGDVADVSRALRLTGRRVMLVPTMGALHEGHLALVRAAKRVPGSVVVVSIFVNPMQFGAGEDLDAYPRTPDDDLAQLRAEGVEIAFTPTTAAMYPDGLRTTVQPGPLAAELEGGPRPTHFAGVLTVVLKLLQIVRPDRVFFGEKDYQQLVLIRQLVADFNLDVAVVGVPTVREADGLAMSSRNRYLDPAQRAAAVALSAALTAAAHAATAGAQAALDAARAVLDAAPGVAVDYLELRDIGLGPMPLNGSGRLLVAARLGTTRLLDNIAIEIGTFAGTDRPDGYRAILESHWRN

Compound | inhibition
O=C(CCOc1ccccc1)NCc1ccccc1 | 0% (inactive)
CCOC(=O)c1oc2ccccc2c1CSc1nnnn1-c1ccc(OC)cc1 | 1% (inactive)
Cc1nc2ccc(NC(=O)N3CCOCC3)cc2s1 | 4% (inactive)
COc1cc(C(=O)N2CCN(c3cc(Cl)ccc3Cl)CC2)cc(OC)c1OC | 1% (inactive)
Cc1c(C#N)c(N)c(C(=O)c2ccccc2)n1Cc1ccccc1 | 0% (inactive)
Cn1c2ccc(F)cc2c2ncn(CCN3CCOCC3)c(=O)c21 | 6% (inactive)
Cc1nnc(C)n1/N=C/c1cccc(Oc2ccccc2)c1 | 1% (inactive)
CCCCn1c(SCC(=O)Nc2ccc(OC)cc2)nc2ccc(N3CCOCC3)cc2c1=O | 0% (inactive)
CCOC(=O)C1=C(C)Nc2nc(SCC(=O)OC)nn2C1c1cc(F)cc(F)c1 (stereo not given) | 3% (inactive)
COc1ccccc1C1c2c(oc3ccc(Cl)cc3c2=O)C(=O)N1c1cc(C)on1 (stereo not given) | 0% (inactive)
Cc1cccc2cc(C(c3nnnn3C(C)(C)C)N3CCN(C(=O)c4ccco4)CC3)c(=O)[nH]c12 (stereo not given) | 6% (inactive)
Cc1cc(NC(=O)CSc2nccn2-c2ccc(Cl)cc2)no1 | 0% (inactive)
c1ccc2c(CC3=NCCN3)cccc2c1 | 0% (inactive)
CC(C)(C)Cc1nc(-c2ccccn2)no1 | 0% (inactive)
NC(=O)c1c(-c2ccccc2)oc2ccc(O)cc12 | 0% (inactive)
COc1ccc(/C(O)=C2/C(=O)C(=O)N(CCCN(C)C)C2c2ccco2)cc1Cl (stereo not given) | 0% (inactive)
COc1cccc(-c2nnc(NC(C)=O)o2)c1 | 0% (inactive)
O=C(NCCCN1CCCC1=O)c1cncc(Br)c1 | 0% (inactive)
CC(=O)Nc1c(-c2ccc(F)cc2)nc2ccccn12 | 0% (inactive)
CC(C)n1nc(C(=O)Nc2nc3ccc(S(C)(=O)=O)cc3s2)c2ccccc2c1=O | 0% (inactive)

Compound | inhibition
COc1ccc(S(=O)(=O)NCC(=O)N(CC(=O)NCC2CCCO2)c2ccccc2C)cc1 (stereo not given) | 8% (inactive)
Cc1noc(C)c1C(=O)OCC(=O)Nc1ccccc1C(=O)NC(C)c1ccccc1 (stereo not given) | 14% (inactive)
O=C(CSc1nnc(Cc2ccccc2)n1C1CCCCC1)N1CCOCC1 | 3% (inactive)
CCCCN(C)Cc1c(C)[nH]c2c(Cl)cccc2c1=O | 5% (inactive)
N#Cc1c(NC(=O)CSc2nc(N)cc(=O)[nH]2)sc2c1CCCCCC2 | 0% (inactive)
Cc1cc(C)c2c(=O)n(CC(=O)NCCCN3CCOCC3)sc2n1 | 1% (inactive)
Cc1ccc(-c2nc3cc(N)ccc3o2)cc1 | 0% (inactive)
COc1ccc2ccccc2c1CN1CCN(C)CC1 | 3% (inactive)
O=C(NCc1ccc2c(c1)OCO2)c1ccccn1 | 6% (inactive)
O=C(CN1C(=O)COc2ccccc21)N(Cc1cccnc1)Cc1ccccc1F | 0% (inactive)
Cc1onc(-c2ccccc2)c1C(=O)Nc1ccnn1C1CCCCC1 | 1% (inactive)
COCCn1cc(C(=O)c2ccccc2OCC(=O)Nc2cc(C)on2)cc(C#N)c1=O | 0% (inactive)
CC1=C(C(N)=O)C(c2ccccn2)n2nc(-c3ccccc3Cl)nc2N1 (stereo not given) | 5% (inactive)
CCOc1ccc(-c2cc(C(=O)N3CCN(c4ccccn4)CC3)c3ccccc3n2)cc1 | 2% (inactive)
CCN1CCN(c2cc3c(cc2F)c(=O)c(C(=O)O)cn3C2CC2)CC1 | 0% (inactive)
CC1(C)Cc2cccc(OCC(=O)O)c2O1 | 5% (inactive)
COCc1nnc(NC(=O)CCCOc2ccccc2)s1 | 0% (inactive)
COc1ccccc1NC(=O)C1=C(C)Nc2nnnn2C1c1ccccc1OC (stereo not given) | 2% (inactive)
CCc1nnc(NC(=O)C2CCCN2S(=O)(=O)c2ccc(C)cc2)s1 (stereo not given) | 2% (inactive)
Clc1ccc(Cl)c(-c2nn3c(Cn4cnc5ccccc54)nnc3s2)c1 | 0% (inactive)
